Results filed as inconclusive are left out. Calls of active or inactive are those of the source. The call rests on the fitted dose curve; in most records, active means well fitted inhibition curve with a large enough effect; inconclusive means small, poorly fitted or top-dose-only effect; inactive means flat fitted curve, though single readings scatter. Square brackets hold non-standard residues; d marks the D form. Peptide text beside a SMILES is read from it. Dolaproine = CO[C@@H]([C@@H]1CCCN1)[C@@H](C)C(=O)O; Dil = CC[C@H](C)[C@H](NC)[C@@H](CC(=O)O)OC; NMeV = CN[C@H](C(=O)O)C(C)C

A short description of this test: Identification of antibody-drug conjugate (ADC) payloads which are substrates of ATP-binding cassette drug efflux transporters: ABCG2-HEK293-pcDNA cell line. To be noted: ABCG2-HEK293 transfected cells viability, CellTiter-Glo, 48 h. The text has this: Antibody-drug conjugates (ADCs) feature an antibody recognizing a specific protein joined to a potent toxic payload. Numerous antibody-drug conjugates have received FDA approval; however, clinical resistance arises. Resistance mechanisms include decreased expression or mutation of the antibody target, impaired payload release, or increased expression of ATP-binding cassette (ABC) efflux transporters associated with multidrug resistance. We therefore sought to characterize the interaction of ABC multidrug transporters with ADC payloads. We performed a high-throughput screen with 27 common ADC payloads using cells lines expressing ABC transporters P-glycoprotein (P-gp, encoded by ABCB1) or ABCG2 (encoded by ABCG2). Confirmatory assays were also performed using cells transfected to express P-gp, ABCG2, or MRP1 (encoded by ABCC1). Several commonly used ADC payloads were substrates of P-gp, including calicheamicin gamma1, monomethyl auristatin E, DM1, and DM4. All the pyrrolobenzodiazepines tested - SJG136, SGD-1882, SG2057, and SG3199 - were substrates of P-gp, ABCG2, and MRP1. […] These findings highlight the risk of transporter-mediated resistance with certain ADC payloads and underscore the importance of selecting payloads that evade ABC transporter recognition in future ADC development.
HEK-293 cells were transfected with empty vector (pcDNA) or vector containing the human ABCB1 (MDR-19), ABCG2 (R-5), or ABCC1 gene (MRP1) and were maintained in EMEM with 2 mg/mL G418 added to maintain transporter expression. The HeLa derivative KB-3-1 and the P-gp overexpressing KB-8-5-11 subline were maintained in DMEM; KB-8-5-11 additionally received 100 ng/mL colchicine. H460 parental cells were obtained from the Division of Cancer Treatment and Diagnosis Tumor Repository, National Cancer Institute at Frederick, MD and were cultured in RPMI. The ABCG2 expressing subline H460 MX20 was generated by selecting H460 cells in 20 nM mitoxantrone. Media in all cases was supplemented with 10% FBS and 1% penicillin-streptomycin. We explored 27 common ADC payloads, in two orthogonal, paired cell line sets-a drug selected and transfected set for each transporter--to identify substrates of the ABC transporters P-gp and ABCG2. Compounds were sourced from Levena Biopharma (San Diego, CA), Selleck Chem (Houston, TX), ChemieTek (Indianapolis, IN), or Microsource Discovery Systems (Gaylordsville, CT). Screening was performed as previously described. Briefly, cells were plated at a density of 500 cells/well in 1536 well plates with compounds added using a 1536-head pin tool (Kalypsys, San Diego CA). Cells were incubated with cytotoxic drugs and processed with CellTiter Glo reagent (Promega, Madison, WI) to determine viability after 48 hours. P-gp substrates were identified by comparing compound activity between paired sets of low-expressing (sensitive) and over-expressing (resistant) cell lines.
Turning to `CCN(C(C)=O)[C@H]1CO[C@@H](O[C@H]2[C@H](O[C@H]3C#C/C=C\C#C[C@]4(O)CC(=O)C(NC(=O)OC)=C3/C4=C\CSSSC)O[C@H](C)[C@@H](NO[C@H]3C[C@H](O)[C@H](SC(=O)c4c(C)c(I)c(O[C@@H]5O[C@@H](C)[C@H](O)[C@@H](OC)[C@H]5O)c(OC)c4OC)[C@@H](C)O3)[C@@H]2O)C[C@@H]1OC`, the Potency is 2.7 nM (active). As for `CC[C@H](C)[C@@H]([C@H](N)CC(=O)N1CCC[C@H]1[C@H](OC)[C@@H](C)C(=O)N[C@@H](Cc1ccccc1)c1nccs1)N(C)C(=O)[C@@H](NC(=O)[C@H](C(C)C)N(C)C)C(C)C`, the figure is 6 nM (active); as for `COc1cccc2c1C(=O)c1c(O)c3c(c(O)c1C2=O)C[C@@](O)(C(=O)CO)C[C@@H]3O[C@H]1C[C@H]2[C@H](O[C@@H]3[C@@H](OC)OCCN32)[C@H](C)O1`, 0.2 nM (active); as for `CC(C)(C)OC(=O)Nc1ccc2[nH]c(C(=O)N3C[C@@H](CCl)c4c3cc(O)c3ccccc43)cc2c1`, 16.9 nM (active). With `CC[C@]1(O)CC2CN(CCc3c([nH]c4ccccc34)[C@@](C(=O)OC)(c3cc4c(cc3OC)N(C)[C@H]3[C@@](O)(C(=O)OC)[C@H](OC(C)=O)[C@]5(CC)C=CCN6CC[C@]43[C@@H]65)C2)C1` (stereo partly specified), the Potency is 300 nM (active). Consider `CN(C)CCOc1ccc2[nH]c(C(=O)N3C[C@@H](CCl)c4c3cc(O)c3ccccc43)cc2c1`, for which the Potency was 0.8 nM (active). As for `Cc1nc(Nc2ncc(C(=O)Nc3c(C)cccc3Cl)s2)cc(N2CCN(CCO)CC2)n1`, the figure is 4750 nM (active). As for `CCN[C@H]1CO[C@@H](O[C@H]2[C@H](O[C@H]3C#C/C=C\C#C[C@]4(O)CC(=O)C(NC(=O)OC)=C3/C4=C\CSSSC)O[C@H](C)[C@@H](NO[C@H]3C[C@H](O)[C@H](SC(=O)c4c(C)c(I)c(O[C@@H]5O[C@@H](C)[C@H](O)[C@@H](OC)[C@H]5O)c(OC)c4OC)[C@@H](C)O3)[C@@H]2O)C[C@@H]1OC`, the figure is 1.1 nM (active). With `COC(=O)c1cc2c3c(cc(O)c2[nH]1)N(C(=O)c1cc2cc(OC)c(OC)c(OC)c2[nH]1)CC3CCl` (stereo unspecified), the Potency was 3.4 nM (active). As to `COc1cc2cc(c1Cl)N(C)C(=O)C[C@H](O)[C@]1(C)O[C@H]1[C@H](C)C1C[C@@](O)(NC(=O)O1)[C@H](OC)/C=C/C=C(\C)C2`, the Potency was 4750 nM (active). As for `CC[C@H](C)[C@@H]([C@@H](CC(=O)N1CCC[C@H]1[C@H](OC)[C@@H](C)C(=O)N[C@@H](Cc1ccccc1)C(=O)O)OC)N(C)C(=O)[C@@H](NC(=O)[C@@H](NC)C(C)C)C(C)C` (H-[NMeV]V[Dil][Dolaproine]F-OH), the figure is 3360 nM (active).

For the origin of these results see PubChem BioAssay AID2061324 (National Center for Advancing Translational Sciences (NCATS), 2025).
